Results published in PubChem BioAssay (Tox21).
Where “and” joins values, the source holds several entries; their conditions need not be identical. Equal entries are not always repeated. Results filed as inconclusive are left out. Where a call stands in place of a potency, no number is given. Where a structure was tested more than once in an assay, its records may differ in their call. Calls of active or inactive are those of the source. Unless noted, calls follow the shape of the dose curve; as a rule, active = well fitted curve in the direction sought with a large enough effect in the repeat runs; inconclusive = weak or mixed curves; inactive = no such curve, though single readings can be large; an effect the other way counts as inactive or inconclusive.

Legend:
[1] = qHTS assay to identify small molecule agonists of the estrogen receptor alpha (ER-alpha) signaling pathway in the presence of an antagonist - cell viability counter screen (AID 1259386);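 also: cells exposed to compounds for 22 h at 37 °C before the viability read; nearly all actives have a fitted effect of over 30% in size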; also: potency is read from the fitted curve at half-maximal effect
How it was run: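 Using estrogen-depleted VM7Luc4E2 cells, the 15-concentration compound series was applied together with 10.0nM ICI-182,780 and incubated 22hr at 37C/5% CO2. Cell viability was then scored by CellTiter-Fluor.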

[2] = target: Progesterone receptor (Homo sapiens) (UniProt P06401); assay: qHTS assay to identify small molecule agonists of the progesterone receptor (PR) signaling pathway (AID 1346784; calls by dose curve; also: nearly all actives have a fitted effect of over 30% in size)
Progesterone receptor (Homo sapiens), sequence (P06401 whole entry, looked up): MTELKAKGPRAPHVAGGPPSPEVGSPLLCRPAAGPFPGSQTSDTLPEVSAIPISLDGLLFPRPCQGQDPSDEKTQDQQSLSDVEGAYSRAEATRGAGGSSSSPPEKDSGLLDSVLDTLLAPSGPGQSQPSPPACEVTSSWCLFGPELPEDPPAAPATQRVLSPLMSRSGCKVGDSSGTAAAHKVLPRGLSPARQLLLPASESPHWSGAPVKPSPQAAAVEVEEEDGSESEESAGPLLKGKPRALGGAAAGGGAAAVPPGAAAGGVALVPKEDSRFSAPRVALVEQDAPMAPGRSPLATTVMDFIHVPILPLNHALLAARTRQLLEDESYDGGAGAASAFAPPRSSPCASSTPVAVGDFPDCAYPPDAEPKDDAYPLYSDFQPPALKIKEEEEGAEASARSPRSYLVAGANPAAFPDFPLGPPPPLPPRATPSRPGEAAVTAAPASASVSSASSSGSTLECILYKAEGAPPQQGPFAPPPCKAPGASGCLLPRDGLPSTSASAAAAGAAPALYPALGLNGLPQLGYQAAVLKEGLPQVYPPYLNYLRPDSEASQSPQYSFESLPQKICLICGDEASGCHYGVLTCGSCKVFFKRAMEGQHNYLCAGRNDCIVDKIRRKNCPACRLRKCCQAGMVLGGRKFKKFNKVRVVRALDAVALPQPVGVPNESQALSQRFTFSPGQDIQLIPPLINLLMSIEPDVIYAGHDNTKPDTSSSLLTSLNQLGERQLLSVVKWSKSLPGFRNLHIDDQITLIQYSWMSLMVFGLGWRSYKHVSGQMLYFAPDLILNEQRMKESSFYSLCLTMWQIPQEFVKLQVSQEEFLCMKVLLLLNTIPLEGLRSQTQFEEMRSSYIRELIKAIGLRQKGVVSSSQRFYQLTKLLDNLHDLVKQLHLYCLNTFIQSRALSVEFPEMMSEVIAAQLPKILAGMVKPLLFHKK
How it was run: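 Seed PR-UAS-bla HEK 293T cells (2% charcoal-stripped FBS), incubate 6 hr at 37C; add compounds in DMSO, 16 hr at 37C; add LiveBLAzer B/G substrate, 2 hr RT; read fluorescence intensity.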

[3] = target: Progesterone receptor (Homo sapiens) (UniProt P06401); assay: qHTS assay to identify small molecule antagonists of the progesterone receptor (PR) signaling pathway (AID 1346795; active = well fitted inhibition curve with a large enough effect in the signal ratio in the repeat runs, not every such curve was filed as active; the % refers to the signal ratio; also: potency is read from the fitted curve at half-maximal effect)
How it was run: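 Screening used a GripTite HEK293T line with PR-responsive UAS-beta-lactamase. Cells were challenged with compound in the presence of 1 nM R5020 final for 16 hr at 37C; B/G FRET substrate, 2 hr room temperature, fluorescence.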

[4] = qHTS assay to identify small molecule antagonists of the TGF-beta/Smad signaling pathway - cell viability counter screen (AID 1346824); also: nearly all actives have a fitted effect of over 50% in size
How it was run: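 Cytotoxicity counter-screen run in the same wells as the beta-lactamase Smad reporter read: CellTiter-Glo luminescence after 30 min at room temperature. HEK 293T SBE-bla cells had 5 hr compound exposure at 37 C with TGF-beta1 (0.25 ng/mL stock).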

[5] = qHTS assay to identify small molecule agonists of the TGF-beta/Smad signaling pathway - cell viability counter screen (AID 1346829); also: nearly all actives have a fitted effect of over 45% in size; also: potency is read from the fitted curve at half-maximal effect
How it was run: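 SBE-bla HEK 293T cells plated overnight, compound exposure 5 hr at 37 C. Viability read in the same wells by CellTiter-Glo luminescence after 30 min at room temperature, following the beta-lactamase read.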

[6] = qHTS assay to identify small molecule agonists of the TGF-beta/Smad signaling pathway (AID 1346859; active = well fitted activation curve with a large enough effect in the signal ratio in the repeat runs, not every such curve was filed as active; the % refers to the signal ratio; also: series mostly up to about 77 µM)
How it was run: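 Beta-lactamase reporter activity downstream of Smad binding elements was measured in stably transfected HEK 293T cells; compounds were incubated for 5 hr, substrate for 2 hr at room temperature.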

[7] = target: Thyrotropin-releasing hormone receptor (Homo sapiens) (UniProt P34981); assay: qHTS assay to identify small molecule agonists of the thyrotropin-releasing hormone receptor (TRHR) signaling pathway (AID 1346891; calls by dose curve;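 also: HEK293 cells expressing TRHR with calcium dye readout; series mostly up to about 58 µM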)
Thyrotropin-releasing hormone receptor (Homo sapiens), sequence (P34981 whole entry, looked up): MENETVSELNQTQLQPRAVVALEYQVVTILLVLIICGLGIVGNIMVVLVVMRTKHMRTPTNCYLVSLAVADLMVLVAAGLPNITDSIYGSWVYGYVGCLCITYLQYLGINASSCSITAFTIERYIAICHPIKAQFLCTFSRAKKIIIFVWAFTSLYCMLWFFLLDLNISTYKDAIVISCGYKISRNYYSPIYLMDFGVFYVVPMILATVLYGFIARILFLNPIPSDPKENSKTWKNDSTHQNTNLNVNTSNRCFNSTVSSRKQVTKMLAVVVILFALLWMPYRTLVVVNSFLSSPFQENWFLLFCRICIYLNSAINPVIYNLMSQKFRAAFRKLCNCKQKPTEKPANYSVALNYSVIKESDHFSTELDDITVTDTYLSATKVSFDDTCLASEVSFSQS
How it was run: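 Overnight-plated (18 h, 37 °C, 5% CO2) TRHR-Hek293 cells; 2 h calcium dye at 37 °C; compound in DMSO; 3-min kinetic fluorescence read.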

[8] = Human pregnane X receptor (PXR) small molecule agonists, qHTS cell viability counter screen (AID 1346977); also: nearly all actives have a fitted effect of over 50% in size; also: potency is read from the fitted curve at half-maximal effect
How it was run: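 After a 5hr pre-incubation, PXR-Luc HepG2 cells received compounds plus positive control in DMSO and were kept 24hr at 37C. Cell viability was quantified by fluorescence from CellTiter-Fluor added for the final hour.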

[9] = Caspase-3/7 induction in HepG2 cells by small molecules, qHTS assay (AID 1346978); also: nearly all actives have a fitted effect of over 15% in size
How it was run: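 Caspase-3/7 induction was measured by Caspase-Glo 3/7 luminescence (30 min, room temperature) after a 17 hr compound exposure of wild-type HepG2 cells seeded at 2,000 per well and pre-incubated 5 hr.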

[10] = Caspase-3/7 induction in CHO-K1 cells by small molecules, qHTS cell viability counter screen (AID 1346979); also: nearly all actives have a fitted effect of over 35% in size; also: potency is read from the fitted curve at half-maximal effect
How it was run: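 Multiplexed with Caspase-Glo 3/7 in CHO-K1 cells, this counter screen added CellTiter-Fluor after 16hr of compound exposure and recorded fluorescence 1hr later.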

[11] = Caspase-3/7 induction in CHO-K1 cells by small molecules, qHTS assay (AID 1346980); also: nearly all actives have a fitted effect of over 15% in size
How it was run: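 Luminescent Caspase-Glo 3/7 read (30min, room temperature) quantified apoptosis induction. Cells were wild-type CHO-K1, treated with compound for 17hr at 37 C and 5% CO2.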

[12] = Caspase-3/7 induction in HepG2 cells by small molecules, qHTS cell viability counter screen (AID 1346981); also: nearly all actives have a fitted effect of over 30% in size; also: potency is read from the fitted curve at half-maximal effect
How it was run: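 After a 5-hr attachment period at 37 C and 5% CO2, wild-type HepG2 cells received compounds in DMSO. Sixteen hours later CellTiter-Fluor was dispensed and the fluorescent signal quantified after a further hour.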

[13] = target: Nuclear receptor subfamily 1 group I member 2 (Homo sapiens) (UniProt O75469); assay: Human pregnane X receptor (PXR) small molecule agonists, qHTS assay (AID 1346982); also: nearly all actives have a fitted effect of over 35% in size; also: potency is read from the fitted curve at half-maximal effect
Nuclear receptor subfamily 1 group I member 2 (Homo sapiens), sequence (O75469 whole entry, looked up): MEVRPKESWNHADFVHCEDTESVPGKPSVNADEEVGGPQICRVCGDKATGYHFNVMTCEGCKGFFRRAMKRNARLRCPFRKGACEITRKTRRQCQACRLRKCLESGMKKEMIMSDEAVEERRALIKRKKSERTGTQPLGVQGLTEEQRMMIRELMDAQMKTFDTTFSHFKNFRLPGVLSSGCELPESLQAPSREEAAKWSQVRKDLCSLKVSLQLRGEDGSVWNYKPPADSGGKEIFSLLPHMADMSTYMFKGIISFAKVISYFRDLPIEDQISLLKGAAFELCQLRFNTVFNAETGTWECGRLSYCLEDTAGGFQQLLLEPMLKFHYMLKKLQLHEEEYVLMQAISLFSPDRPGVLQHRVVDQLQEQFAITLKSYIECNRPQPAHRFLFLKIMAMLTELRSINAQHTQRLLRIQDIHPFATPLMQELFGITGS
How it was run: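 Tox21 qHTS; PXR-Luc HepG2; compounds pinned from DMSO; 24 hr, 37 C; ONE-Glo luciferase detection, 30 min room temperature.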

[14] = target: Cytochrome P450 2D6 (Homo sapiens) (UniProt P10635); assay: Cytochrome P450 Family 2 Subfamily D Member 6 (CYP2D6) small molecule antagonists: luciferase reporter qHTS assay (AID 1671196); also: nearly all actives have a fitted effect of over 50% in size; also: potency is read from the fitted curve at half-maximal effect
Cytochrome P450 2D6 (Homo sapiens), sequence (P10635 whole entry, looked up): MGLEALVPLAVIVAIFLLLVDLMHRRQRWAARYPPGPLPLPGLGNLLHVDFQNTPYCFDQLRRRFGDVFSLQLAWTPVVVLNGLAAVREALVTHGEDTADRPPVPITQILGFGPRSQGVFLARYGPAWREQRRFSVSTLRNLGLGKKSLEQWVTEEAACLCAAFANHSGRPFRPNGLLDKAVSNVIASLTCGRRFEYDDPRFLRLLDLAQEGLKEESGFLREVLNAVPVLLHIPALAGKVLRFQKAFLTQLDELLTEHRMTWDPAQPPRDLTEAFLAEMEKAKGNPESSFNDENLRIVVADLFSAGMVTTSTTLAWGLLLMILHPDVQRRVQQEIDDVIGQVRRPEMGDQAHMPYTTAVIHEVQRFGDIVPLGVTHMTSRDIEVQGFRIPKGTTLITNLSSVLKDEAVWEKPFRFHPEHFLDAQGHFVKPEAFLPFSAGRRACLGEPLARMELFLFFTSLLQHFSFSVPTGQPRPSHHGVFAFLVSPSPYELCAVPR
How it was run: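 Room-temperature luminescent CYP2D6 activity assay: compound preincubated 10 min with enzyme–substrate mix, NADPH-initiated reaction 1 h, detection reagent 20 min before reading.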

[15] = qHTS assay to identify small molecule agonists of the progesterone receptor (PR) signaling pathway - cell viability counter screen (AID 1346799; calls by dose curve; also: nearly all actives have a fitted effect of over 45% in size; also: potency is read from the fitted curve at half-maximal effect)
How it was run: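 Using the same plates as the PR reporter screen, HEK293T PR-UAS-bla cells received compounds for 16 hr at 37C and were then lysed with CellTiter-Glo; luminescence was read 30 min later at room temperature.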

[16] = target: Nuclear receptor subfamily 1 group I member 2 (Rattus norvegicus) (UniProt Q9R1A7); assay: Rat pregnane X receptor (rPXR) activation by small molecules, qHTS assay (AID 1346983); conditions: rPXR luciferase reporter cells, One-Glo luminescence, 24 h; stronger effect = higher value; also: nearly all actives have a fitted effect of over 20% in size
Nuclear receptor subfamily 1 group I member 2 (Rattus norvegicus), sequence (Q9R1A7 whole entry, looked up): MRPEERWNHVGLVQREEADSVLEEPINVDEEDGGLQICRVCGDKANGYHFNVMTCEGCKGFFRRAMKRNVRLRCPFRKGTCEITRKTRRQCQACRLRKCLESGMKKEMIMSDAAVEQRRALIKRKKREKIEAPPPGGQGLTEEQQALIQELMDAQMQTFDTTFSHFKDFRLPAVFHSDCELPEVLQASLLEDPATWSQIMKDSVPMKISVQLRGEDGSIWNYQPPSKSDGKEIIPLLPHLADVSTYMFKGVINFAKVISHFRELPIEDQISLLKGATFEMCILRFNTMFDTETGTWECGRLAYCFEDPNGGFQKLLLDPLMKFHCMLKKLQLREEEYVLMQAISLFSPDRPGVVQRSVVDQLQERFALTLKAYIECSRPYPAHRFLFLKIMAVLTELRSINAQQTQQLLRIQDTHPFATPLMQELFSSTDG
How it was run: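 Luminescent readout (One-Glo luciferase, 30 min room temperature) followed 24 hr compound treatment at 37 C of rPXR cells plated 2,000 per well and preincubated 5hr; qHTS format with compounds delivered in DMSO.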

[17] = target: Nuclear receptor subfamily 1 group I member 2 (Homo sapiens) (UniProt O75469); assay: CYP3A4 induction through human pregnane X receptor (PXR) by small molecules, qHTS assay (AID 1346984); also: nearly all actives have a fitted effect of over 40% in size
How it was run: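 Cells (DPX-2; HepG2 with PXR element plus CYP3A4-promoter luciferase) settled 5hr, then were treated 24hr at 37C. A 3hr, 3uM-final Luciferin-IPA step preceded luminescence measurement with One-Glo.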

[18] = target: Nuclear receptor subfamily 1 group I member 2 (Homo sapiens) (UniProt O75469); assay: Human pregnane X receptor (PXR) activation by small molecules, qHTS assay (AID 1346985); also: nearly all actives have a fitted effect of over 40% in size
How it was run: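 DPX-2 cells (HepG2 co-transfected with a PXR response element and a CYP3A4-promoter luciferase construct) were seeded at 2,000 per well, rested 5 hr at 37C, then exposed to DMSO-dissolved compounds for 24 hr. Activation was read as luciferase luminescence.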

[19] = qHTS assay to identify small molecule antagonists of the progesterone receptor (PR) signaling pathway - cell viability counter screen (AID 1346798); also: series mostly up to about 92 µM; nearly all actives have a fitted effect of over 50% in size
How it was run: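 Measures cytotoxicity in parallel with the PR antagonist reporter read: HEK293T PR-UAS-bla cells get compound and R5020 for 16 hr, and remaining viable cells are quantified by CellTiter-Glo luminescence.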

[20] = target: Thyrotropin-releasing hormone receptor (Homo sapiens) (UniProt P34981); assay: qHTS assay to identify small molecule antagonists of the thyrotropin-releasing hormone receptor (TRHR) signaling pathway (AID 1346877; active = well fitted inhibition curve with a large enough effect in the repeat runs, not every such curve was filed as active; also: series mostly up to about 51 µM)
How it was run: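 Calcium signal in dye-loaded TRHR/HEK293 cells; compounds added 5 min before TRH (1 nM final); fluorescence monitored 3 min at 1 s steps.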

Row | SMILES | Potency [1] | Potency [2] | Potency [3] | Potency [4] | Potency [5] | Potency [6] | outcome [7] | Potency [8] | Potency [9] | Potency [10] | Potency [11] | Potency [12] | Potency [13] | Potency [14] | Potency [15] | max activation [16] | Potency [17] | outcome [18] | Potency [19] | Potency [20]
1 | O=C(Cl)c1ccc(C(=O)Cl)cc1 | inactive | inactive | inactive | inactive | inactive | inactive | inactive | inactive | inactive | inactive | inactive | inactive | inactive | inactive |  |  |  |  |  | 
2 | OB(O)O | inactive | inactive | inactive | inactive | inactive | inactive | inactive | inactive | inactive | inactive | inactive | inactive | inactive |  | inactive | -0.586% (inactive) | inactive | inactive |  | 
3 | N[C@@H](Cc1cc(I)c(Oc2ccc(O)c(I)c2)c(I)c1)C(=O)O | inactive | inactive |  | inactive | inactive | inactive |  | inactive | inactive | inactive |  | inactive | inactive and 63.7 µM (active) | inactive | inactive | -2.4% (inactive) |  |  |  | 
4 | Nc1cccc(N)n1 | inactive | inactive | inactive | inactive | inactive |  |  | inactive | inactive | inactive |  | inactive | inactive |  | inactive |  |  |  |  | 
5 | O=C(c1ccccc1)c1ccc(O)c(O)c1O | 61.6 µM (active) | inactive |  | inactive | inactive | inactive | inactive |  | inactive | 69.1 µM (active) and 61.1 µM (active) |  | 61.6 µM (active) | 54.9 µM (active) |  |  |  |  |  | inactive | inactive
6 | Cc1ccc(Cl)cc1 |  | inactive | inactive | inactive | inactive |  | inactive | inactive | inactive | inactive | inactive | inactive | inactive | 33.5 µM (active) and inactive | inactive |  |  |  | inactive | inactive
7 | O=c1n(CCCN2CCN(c3cccc(Cl)c3)CC2)nc2ccccn12 |  | inactive | inactive | inactive | inactive | inactive |  | inactive | inactive | inactive |  | inactive |  |  |  | -1.08% (inactive) |  |  |  | 
8 | O=C(O)C1=NN(c2ccc(S(=O)(=O)O)cc2)C(=O)C1 |  | inactive | inactive | inactive | inactive | inactive | inactive | inactive | inactive | inactive | inactive | inactive | inactive | inactive |  |  |  |  |  | 
9 | C1CCCNCC1 |  | inactive | inactive | inactive | inactive |  |  | inactive | inactive | inactive | inactive | inactive | inactive | inactive | inactive |  |  |  | inactive | 
10 | NC(=O)c1ncn([C@@H]2O[C@H](CO)[C@@H](O)[C@H]2O)n1 |  | inactive | inactive | inactive | inactive | inactive | inactive | inactive | inactive | inactive |  | inactive | 9.1 µM (active) and inactive |  |  |  |  |  |  | inactive
11 | CC(O)CNCC(C)O (configuration not stated) |  | inactive | inactive | inactive | inactive |  |  | inactive | inactive | inactive | inactive | inactive | 61.5 µM (active) and inactive | inactive |  |  |  |  |  | 
12 | CC/C(C)=N/O |  | inactive | inactive | inactive | inactive |  | inactive | inactive | inactive | inactive |  | inactive | inactive | inactive |  |  |  |  |  | inactive
13 | Cc1ccccc1Cl |  |  |  | inactive | inactive |  |  | inactive | inactive | inactive |  | inactive | inactive |  |  |  |  |  |  | 
14 | COc1cc(NC(=O)CC(C)=O)c(OC)cc1Cl |  | inactive | inactive | inactive | inactive |  | inactive | inactive | inactive | inactive | inactive | inactive | 68.9 µM (active) and 24.3 µM (active) |  | inactive |  |  |  | inactive | inactive
15 | CC(CN1c2ccccc2Sc2ccccc21)N(C)C (configuration not stated) |  | inactive | 61.8 µM (active) and 30.6 µM (active) | inactive | inactive | inactive | inactive | 44.7 µM (active) and 48.6 µM (active) | inactive | 61.1 µM (active) | inactive |  | 19.3 µM (active) and inactive |  | 69.3 µM (active) and 30.6 µM (active) and inactive |  |  |  |  | inactive
16 | CCCCCCCC(=O)O |  | inactive | inactive | inactive | inactive |  |  | inactive | inactive | inactive | inactive | inactive | inactive | inactive |  | 0.66% (inactive) | inactive | inactive |  | 
17 | CO[Si](CCCNCCN)(OC)OC |  | inactive | inactive |  | 31.4 µM (active) and inactive | inactive | inactive | 31.6 µM (active) and inactive | inactive | 5.53 µM (active) and inactive |  | 62 µM (active) and inactive | 13.9 µM (active) and inactive |  | inactive |  |  |  | inactive | inactive
18 | CC1(C)C(=O)N(Cl)C(=O)N1Cl |  | inactive | inactive | inactive | inactive | inactive | inactive | inactive | inactive | inactive | inactive | inactive | inactive | inactive | inactive |  |  |  |  | 
19 | CC1=CC(=O)CC(C)(C)C1 |  | inactive | inactive | inactive | inactive | inactive |  | inactive | inactive | inactive | inactive | inactive | 62.9 µM (active) and inactive | inactive | 19.9 µM (active) |  |  |  |  | inactive
20 | CCc1cccc(CC)c1N |  | inactive | inactive | inactive | inactive | inactive |  | inactive | inactive | inactive | inactive | inactive | inactive | inactive | inactive |  |  |  |  | 
21 | CCCCCCC(=O)O |  | inactive | inactive | inactive | inactive | inactive |  | inactive | inactive | inactive | inactive | inactive | inactive |  |  |  |  |  | inactive | 
